Laboratory results reported in PubChem BioAssay AID1439 (NMMLSC, 2008).
Among all 220,000 compounds or so, about 770 (0.35%) were called active. Roughly 15% stayed inconclusive and do not appear here. Cut-off read from the data, not from the text of the source: active = binding response below about 49% or above about 150%; inconclusive = no clear call, values can overlap the other calls; inactive = in between. Only a selection was taken, and actives are over-represented in it overall.

Each compound was assayed against Guanine nucleotide-binding protein G(o) subunit alpha (Homo sapiens) (UniProt P09471) (assay: compounds changing RGS7 association with Galphao – biochemical, multiplexed bead flow cytometry, primary screen (AID 1439;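 note: fluorescent Galphao held in activated GDP-AlF4 state binding bead-coupled RGS7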)). Conditions: at 10 µM, actives lie on both sides.
Chain of Guanine nucleotide-binding protein G(o) subunit alpha (Homo sapiens) (P09471 whole entry, looked up): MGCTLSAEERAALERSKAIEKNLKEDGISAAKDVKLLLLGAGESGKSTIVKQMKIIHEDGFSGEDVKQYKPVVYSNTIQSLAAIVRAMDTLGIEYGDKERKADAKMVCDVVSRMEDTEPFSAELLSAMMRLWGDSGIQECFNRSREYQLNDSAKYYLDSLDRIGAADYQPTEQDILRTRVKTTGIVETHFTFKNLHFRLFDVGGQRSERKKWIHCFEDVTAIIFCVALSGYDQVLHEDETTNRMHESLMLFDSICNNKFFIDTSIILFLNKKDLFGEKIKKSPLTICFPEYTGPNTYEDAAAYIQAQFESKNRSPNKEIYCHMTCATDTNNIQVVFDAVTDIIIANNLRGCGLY

| Structure (SMILES) | binding response (% of control) |
| --- | --- |
| COCC(C)n1c(C)cc(C(=O)COc2ccc(C)nc2[N+](=O)[O-])c1C (stereo unspecified) | 100% (inactive) |
| CCOc1ccccc1NC(=O)CCN1CCN(S(=O)(=O)c2ccc(OC)cc2)CC1 | 100% (inactive) |
| CN1CCNC(=O)C1CC(=O)NCCC1=CCCCC1 (stereo unspecified) | 96.7% (inactive) |
| CC(C)(C)C(=O)CN1C2=NCCN2c2ccccc21 | 109% (inactive) |
| O=C(CN1CCN(c2ccc(Cl)cc2)CC1)N1CCCC1 | 102% (inactive) |
| S=C1Nc2cc(Cl)ccc2Sc2ccccc21 | 100% (inactive) |
| CCOc1ccc(CN2CCN(Cc3ccc(C)o3)CC2CCO)cc1 (stereo unspecified) | 98.7% (inactive) |
| OCCC1CN(Cc2cccc(OC3CCCC3)c2)CCN1Cc1ccsc1 (stereo unspecified) | 102% (inactive) |
| O=C(CC1SC(=Nc2ccccc2F)N(CCN2CCOCC2)C1=O)Nc1ccc(F)cc1F (stereo unspecified) | 87% (inactive) |
| c1ccc2c(NC3C4CC5CC(C4)CC3C5)nc(N3CCOCC3)nc2c1 (stereo unspecified) | 100% (inactive) |
| O=C(O)CCn1c(SCc2cc(=O)n3ccccc3n2)nc2ccsc2c1=O | 101% (inactive) |
| CN(C)CCN=c1cc(-c2ccccc2)oc2ccc(Cl)cc12 | 155% (active) |
| CC(=O)N1CCc2cc(Br)cc(S(=O)(=O)CCC(=O)Nc3c(C)n(C)n(-c4ccccc4)c3=O)c21 | 98.9% (inactive) |
| O=C(CCN1CCN(C/C=C/c2ccccc2)CC1)Nc1cccc(F)c1 | 101% (inactive) |
| FC(F)(F)c1cccc(Cc2noc(CN3CCC(N4CCCCC4)CC3)n2)c1 | 104% (inactive) |
| COc1ccc(CC(=O)N/N=C(\C)c2ccccn2)cc1 | 93.4% (inactive) |
| CCOC(=O)C1=C(C)NC(=O)N(C(C)=O)C1c1ccc(Cl)cc1 (stereo unspecified) | 104% (inactive) |
| CCN(CC)CCOC(=O)c1ccc(NC(=O)CNC(=O)c2ccccc2)cc1 | 98.5% (inactive) |
| COC(=O)Cn1cc(/C=C/[N+](=O)[O-])c2ccccc21 | 102% (inactive) |
| Cc1ccc(N2C(=O)C3C(c4ccccc4)(C2=O)C3(c2ccccc2)c2ccccc2)cc1 (stereo unspecified) | 14.4% [inhibitor] (active) |
| Cc1c(C(=O)Nc2ccccc2)sc2nc3n(c(=O)c12)CCCCC3 | 94.2% (inactive) |
| CCOC(=O)c1sc(/N=C/C2=C(O)CC(C)(C)CC2=O)c(C(=O)OCC)c1C | 107% (inactive) |
| N#Cc1nc(-c2ccc(OCc3ccccc3)cc2)oc1NCCCN1CCOCC1 | 97.2% (inactive) |

| Structure (SMILES) | binding response (% of control) |
| --- | --- |
| CC(=O)c1ccc(NC(=O)CSC(=S)N2CCCC2)cc1 | 102% (inactive) |
| CN1CCN(C(CNS(=O)(=O)c2cccs2)c2cccnc2)CC1 (stereo unspecified) | -9.98% [inhibitor] (active) |
| COc1ccc(N2C(=O)/C(=C\c3ccco3)N=C2SCC(N)=O)cc1Cl | 93.9% (inactive) |
| COC(=O)C1=C(C)N(c2ccc(C)cc2)/C(=C/c2ccc(O)cc2)C1=O | 104% (inactive) |
| O=C(NCC1COc2ccccc2O1)C1(c2ccccc2)CCCC1 (stereo unspecified) | 103% (inactive) |
| CCn1ccnc1CN(C)Cc1nc(-c2ccc3c(c2)OCO3)no1 | 96.5% (inactive) |
| COc1cccc(C(=O)NCCSc2ccc(Br)cc2)c1 | 16.5% [inhibitor] (active) |
| O=C(NC1CC1)c1ccc2c(c1)NC(=O)c1ccccc1S2 | 191% (active) |
| Cc1ccccc1C(=O)Nc1ccc(N2CCCCCC2)cc1 | 91.3% (inactive) |
| CN(CCC1CCOCC1)Cc1cn[nH]c1-c1ccc(-c2ccccc2)cc1 | 93% (inactive) |
| Cc1c(NC(=O)c2coc(=O)c(Br)c2)c(=O)n(-c2ccccc2)n1C | 101% (inactive) |
| O=C(COC(=O)CCc1ccc(S(=O)(=O)N2CCOCC2)cc1)Nc1cccc(Cl)c1 | 99.8% (inactive) |
| O=C1NC2(CCCCCC2)C(=O)N1CCS(=O)(=O)Oc1ccccc1 | 97.1% (inactive) |
| Cc1cc(C)cc(N(C(C)C(=O)Nc2c(C)n(C)n(-c3ccccc3)c2=O)S(C)(=O)=O)c1 (stereo unspecified) | 101% (inactive) |
| CCOC(=O)c1nc(C)n(-c2ccc(Cl)cc2Cl)n1 | 102% (inactive) |
| Cc1c(CN2CCC(C)CC2)c(=O)n(-c2ccccc2)n1C | 97% (inactive) |
| COc1cccc(C2c3[nH]c4ccccc4c3CCN2Cc2cccc(C)n2)c1 (stereo unspecified) | 102% (inactive) |
| CC(C)CC(=O)N1CCC(O)(CS(=O)(=O)Cc2ccccc2)CC1 | 103% (inactive) |
| CN1CCN(Cc2c(O)ccc3c2oc(=O)c2ccccc23)CC1 | 99.2% (inactive) |
| Cc1ccc(S(=O)(=O)N(C)CC(=O)NC2CCCC2)cc1 | 98.3% (inactive) |
| COc1ccccc1NC(=O)CCCc1c[nH]c2ccccc12 | 312% (active) |
| COc1ccc(C(=O)NC2CCN(C(=S)NCCc3ccccc3)CC2)cc1 | 91.3% (inactive) |
| O=C(COc1ccccc1)N1CCc2ccccc2C1 | 103% (inactive) |

| Structure (SMILES) | binding response (% of control) |
| --- | --- |
| COCCCN1C(=O)C(=O)/C(=C(/O)c2ccc3c(c2)CC(C)O3)C1c1cccnc1 (stereo unspecified) | 93.5% (inactive) |
| CCCCOC(=O)Cn1c(=O)n(CC(=O)OCCCC)c2cc(C)ccc21 | 103% (inactive) |
| O=C(Nc1cccc(Cl)c1N1CCOCC1)c1ccc2c(c1)OCCO2 | 108% (inactive) |
| CC1(C)CC(=O)C(CC(=O)N2CCC(Cc3ccccc3)CC2)C(=O)C1 | 106% (inactive) |
| O=C(NCCCN1CCOCC1)c1ccc([N+](=O)[O-])cc1[N+](=O)[O-] | 101% (inactive) |
| O=C(CCCCCn1c(=O)[nH]c2ccccc2c1=O)NCCc1c[nH]c2ccccc12 | 102% (inactive) |
| Cc1ccc2[nH]c(=O)c(CN(CC3COCCO3)C(=O)Nc3ccccc3C)cc2c1 (stereo unspecified) | 102% (inactive) |
| COc1cc(OC)nc(NC(=O)CCl)n1 | 100% (inactive) |
| N#C/C(C(=S)Nc1ccccc1)=C1/NN=C(N2CCOCC2)N1c1ccccc1 | 97.6% (inactive) |
| CN1CCN(CCCCOc2ccccc2-c2ccccc2)CC1 | 102% (inactive) |
| Cn1c(SCC(=O)N2CCCc3ccccc32)nc2ccccc2c1=O | 96.4% (inactive) |
| CCOC(=O)C1Sc2[nH]c(=O)sc2C(c2ccc(Cl)cc2)C1C(=O)OCC (stereo unspecified) | -17.7% [inhibitor] (active) |
| O=S(=O)(c1ccccc1)N(CC(O)CN1CCCCC1)c1ccccc1 (stereo unspecified) | 110% (inactive) |
| O=C(NC1CC1)c1cccc(Br)c1 | 102% (inactive) |
| COc1ccc(CC(=O)n2nc(-c3cccnc3)nc2N)cc1 | 97.3% (inactive) |
| Cn1c(Cn2nnc3ccccc32)nnc1SCC(=O)c1ccccc1F | 103% (inactive) |
| CC(Nc1nc(N2CCOCC2)nc2ccccc12)c1ccccc1 (stereo unspecified) | 103% (inactive) |
| O=C(O)CCCCCNc1ncnc2ccc(Br)cc12 | 91.8% (inactive) |
| Cc1ccc(NC(=O)NCC(c2cccnc2)N2CCOCC2)cc1 (stereo unspecified) | 100% (inactive) |
| CC(OC(=O)c1ccc2ccccc2n1)C(=O)c1ccccc1 (stereo unspecified) | 104% (inactive) |
| COc1cccc(-n2nc(C(=O)N3CCN(Cc4ccccc4)CC3)c3ccccc3c2=O)c1 | 98.7% (inactive) |
| CCCC(=O)N=c1sc2cccc(F)c2n1C | 18% [inhibitor] (active) |
| COc1cccc2c1OCC(CN1CCN(C3CCCCC3)C(CCO)C1)=C2 (stereo unspecified) | 103% (inactive) |

| Structure (SMILES) | binding response (% of control) |
| --- | --- |
| Cc1ccc(Cn2ccc(NC(=O)C3C4CCC(C4)C3C(=O)O)n2)cc1 (stereo unspecified) | 99.7% (inactive) |
| Cc1nc2cc(NC(=O)NC3CC3)ccc2n1C | 99% (inactive) |
| COCCn1c(C)cc(C(=O)COC(=O)/C=C/c2cccc(OC)c2)c1C | 92.8% (inactive) |
| Cc1cc(C)n(-c2ccc(Cl)c(C(=O)O)n2)n1 | 96.7% (inactive) |
| CCCCOC(=O)Cn1c(=N)n(CCN(CC)CC)c2ccccc21 | 165% (active) |
| CC(=O)Nc1nc(N(C)C)nc(N(C)C)n1 | -0.2% [inhibitor] (active) |
| CN(CC(=O)NC1CCCCC1)S(=O)(=O)c1ccc(Br)s1 | 99.1% (inactive) |
| Cc1ccc(S(=O)(=O)/N=C(/Nc2ccc3[nH]c(=O)[nH]c3c2)c2ccccc2)cc1 | 104% (inactive) |
| C=CCn1c(=NC(=O)c2ccc(S(=O)(=O)N3CCCC3)cc2)sc2cc(NC(C)=O)ccc21 | 91.7% (inactive) |
| CCOc1ccccc1NC(=O)c1cc(S(=O)(=O)N2CCC3(CC2)OCCO3)ccc1F | 15.2% [inhibitor] (active) |
| Cc1c(-c2cccc(Cl)c2)nc2ccccc2c1C(=O)OCC(=O)N(C)C1CCS(=O)(=O)C1 (stereo unspecified) | 97% (inactive) |
| Cc1ccc(N2C(=O)C(Cc3ccccc3)NC2=S)cc1 (stereo unspecified) | 99% (inactive) |
| CCOC(=O)c1[nH]cnc1C(=O)Nc1ccccc1C | 100% (inactive) |
| NC(=O)CSc1c[nH]c2ccccc12 | 25.2% [inhibitor] (active) |
| O=C(COc1ccc(-c2ccccc2)cc1)NN=C1CCCC1 | 108% (inactive) |
| FC(F)Oc1ccccc1C1CC(c2ccc(Br)s2)Nc2ncnn21 (stereo unspecified) | 163% (active) |
| COc1ccccc1NC(=O)C[n+]1ccccc1 | 99.2% (inactive) |
| CCOc1cc(C(=O)N2CCc3cc(OC)c(OC)cc3C2)ccc1OC(F)F | 159% (active) |
| CC(C)CC(CC(C)C)=NNC(=O)c1ccc(CSc2nncn2C)cc1 | 99.5% (inactive) |
| O=S(=O)(c1ccc(-c2ccccc2)cc1)N1CCCC1 | 106% (inactive) |
| CN(CC(=O)NC1CCCCC1)S(=O)(=O)c1cccc2cccnc12 | 241% (active) |
| Cc1cc2nc(C)n(CCCNC(=O)Nc3ccccc3)c2cc1C | 180% (active) |
